Assay outcomes as filed in PubChem.
A selection: hits, their analogues and other compounds. The true share with any hit is near 3.5%.
ANO1 activ: TMEM16A chloride channel activators or potentiators, primary screen, cell-based, HTS | HEK293 TMEM16A/YFP-H148Q/I152L, iodide quench fluorescence; hits give low values | Anoctamin-1 (Mus musculus), Q8BHY3 | B-score at 10 µM | actives 0.3% (n = 340,000) | AID 623877, 2012;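 active = fluorescence-ratio B-score plate-corrected deviation score at least 3 library SD below zero, with starting fluorescence score within 5 deviations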;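 note: channel opened by trigger with iodide after compound preincubation; score built on the fluorescence ratio of max minus min over baseline; more negative score means more quench and so TMEM16A activation or potentiation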
Kir21 inh: inhibitors of mouse Kir2.1 inward-rectifier potassium channel; HEK293-Kir2.1, FluxOR thallium flux fluorescence; hits give low values; AID 1672, 2009; actives 0.85% (n = 310,000); B-score at 10 µM;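 active = fluorescence ratio B-score at or below minus 3 SD of library scores, with starting-brightness B-score within 2 SD, cut at about -4.2 in these data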;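 note: channel flux triggered by added potassium and thallium sulfate stimulus; B-score of peak minus minimum fluorescence over baseline after thallium stimulus; more negative B-score means stronger Kir2.1 block with less thallium influx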
TMEM16A inh: TMEM16A chloride channel inhibitors, primary screen, cell-based, HTS | normalized B-score (activity score, 25-100; higher = stronger inhibition) at 10 µM | AID 588511, 2011 | actives 1.2% (n = 310,000) | HEK293 TMEM16A/YFP iodide influx fluorescence, ionomycin | Anoctamin-1 (Mus musculus), Q8BHY3;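 active = ratio plate-corrected score three or more library SD toward inhibition, starting fluorescence score within five deviations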;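 note: score derived from kinetic fluorescence span divided by baseline fluorescence per well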
KCNK3 inh: human KCNK3 channel inhibitors, primary screen, CHO cells, FluxOR thallium flux, B-score. B-score at 10 µM. FluxOR fluorescence; hits give low values. Potassium channel subfamily K member 3 (Homo sapiens), O14649. actives 0.84% (n = 340,000);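 active = B-score under library mean minus 4 SD, starting fluorescence ratio at most library mean plus 5 SD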;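 note: more negative B-score means stronger inhibition of thallium flux through KCNK3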
KCNK9 block: KCNK9 potassium channel inhibitors, primary screen, HEK293 cells, thallium flux; Potassium channel subfamily K member 9 (Homo sapiens), Q9NPC2; FluxOR thallium flux fluorescence; hits give low values; B-score at 10 µM; actives 1.2% (n = 310,000); AID 488922, 2010;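 active = ratio B-score over 3 SD below the library mean, with starting fluorescence within 5 SD of its mean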;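 note: negative B-score means less thallium flux so channel inhibition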
Target sequence (Q9NPC2 whole entry, looked up): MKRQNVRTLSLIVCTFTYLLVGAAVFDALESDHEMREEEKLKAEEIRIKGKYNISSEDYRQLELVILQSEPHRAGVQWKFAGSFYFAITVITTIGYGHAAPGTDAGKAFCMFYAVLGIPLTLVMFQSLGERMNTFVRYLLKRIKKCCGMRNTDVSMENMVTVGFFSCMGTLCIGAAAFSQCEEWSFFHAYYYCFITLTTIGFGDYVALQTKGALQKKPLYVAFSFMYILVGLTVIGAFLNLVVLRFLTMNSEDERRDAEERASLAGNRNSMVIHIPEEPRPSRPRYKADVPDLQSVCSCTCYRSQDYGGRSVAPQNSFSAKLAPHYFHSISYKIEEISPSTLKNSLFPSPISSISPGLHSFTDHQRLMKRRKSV
KCNK9 block conf: KCNK9 potassium channel inhibitors, confirmation, HEK293 cells, thallium flux, duplicate; shares compounds with KCNK9 block; FluxOR thallium flux fluorescence; inhibition, % at 10 µM; actives 43% (n = 4,900); AID 492992, 2010;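 active = thallium signal inhibited by more than 5 SD of the compound-free buffer control wells, on both duplicate plates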;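 note: 0% = assay buffer control wells without compound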
Kir21 sel: mouse Kir2.1 channel inhibition, confirmation, selectivity assay for KCNK9 modulator project, cell-based, HEK293, thallium flux; shares compounds with KCNK9 block; Kir2.1 cells, FluxOR thallium flux fluorescence; inhibition, % at 10 µM; actives 4% (n = 4,900); AID 492993, 2010;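 active = thallium signal drop more than 5 SD beyond the mean of the no-compound control wells, seen in both duplicate plates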;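 note: signal is fluorescence rise after thallium addition divided by baseline fluorescence; plate controls were assay buffer only for no effect and full block by chlorpromazine control for full effect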
HEK293 Tl ctr: thallium flux in non-induced HEK293 cells, confirmation, counter-screen for KCNK9 inhibitor project, cell-based, second counter screen, non-induced KCNK9-HEK293; shares compounds with KCNK9 block; FluxOR thallium flux; inhibition, % at 10 µM; actives 40% (n = 4,900); AID 492997, 2010;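 active = thallium signal drop beyond 5 SD of the untreated control mean, on both duplicate plates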;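 note: plate controls were buffer only IC0 wells for no effect and SID17386958 at its maximal inhibitory level for full effect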
Numbers without * were called inactive.

COc1ccccc1N1CCN(/N=C/C=C/c2ccccc2[N+](=O)[O-])CC1 was read as ANO1 activ inactive, Kir21 inh -1.7, TMEM16A inh inactive, KCNK3 inh inactive, KCNK9 block inactive, KCNK9 block conf inactive, Kir21 sel inactive and HEK293 Tl ctr inactive.
CC(C)C[C@H](NC(=O)OC(C)(C)C)C(=O)N/N=C/C1=Cc2ccccc2OC1C (some centres not stated) was read as ANO1 activ inactive, Kir21 inh 0.23, TMEM16A inh inactive, KCNK3 inh inactive, KCNK9 block -11*, KCNK9 block conf 68%*, Kir21 sel inactive and HEK293 Tl ctr 32%*.
For CCC(C)(C)n1nnnc1C(c1ccc(O)c(OC)c1)N1CCN(c2nc3ccccc3s2)CC1 (configuration not stated) the results were ANO1 activ inactive, Kir21 inh -0.02, TMEM16A inh inactive, KCNK3 inh inactive, KCNK9 block -15*, KCNK9 block conf 46%*, Kir21 sel inactive and HEK293 Tl ctr 28%*.
`CCN(C(=S)Nc1ccc(Oc2ccccc2)cc1)c1ccccc1` gave ANO1 activ inactive, Kir21 inh 1.1, TMEM16A inh inactive, KCNK3 inh inactive, KCNK9 block inactive, KCNK9 block conf inactive, Kir21 sel inactive and HEK293 Tl ctr inactive.
`O=C(Nc1ccccc1)OCC1COC(c2ccccc2)(c2ccccc2)O1` (configuration not stated) gave ANO1 activ inactive and KCNK3 inh inactive.
Screening O=C(COC(=O)/C=C/C(=O)OCC(=O)NC12CC3CC(CC(C3)C1)C2)NC12CC3CC(CC(C3)C1)C2 returned ANO1 activ inactive, Kir21 inh 0, TMEM16A inh inactive, KCNK3 inh inactive and KCNK9 block inactive.
CCN=c1scc(-c2ccco2)n1/N=C/c1ccc(OC)c(O)c1 was read as ANO1 activ inactive, Kir21 inh -0.02, TMEM16A inh inactive, KCNK3 inh inactive, KCNK9 block inactive, KCNK9 block conf inactive, Kir21 sel inactive and HEK293 Tl ctr inactive.
Screening CSc1cccc(NC(=S)Nc2cc(C)ccc2C)c1 returned ANO1 activ inactive, Kir21 inh -0.92, TMEM16A inh inactive, KCNK3 inh inactive and KCNK9 block inactive.
`C/C(=N\NC(=O)c1ccccc1F)c1ccc2c(c1)Nc1ccccc1S2` gave ANO1 activ inactive, Kir21 inh -0.74, TMEM16A inh inactive, KCNK3 inh inactive, KCNK9 block -15*, KCNK9 block conf inactive, Kir21 sel inactive and HEK293 Tl ctr 28%*.
For COc1ccc(-n2ncc3c2CC(C)(C)CC3NC(=O)c2cn[nH]c2)cc1 (configuration not stated) the results were ANO1 activ inactive, Kir21 inh -0.17, TMEM16A inh inactive, KCNK3 inh inactive and KCNK9 block inactive.
`CC1(C)NC(=O)N(CC(O)COc2ccccc2C(=O)Nc2ccccc2)C1=O` (configuration not stated) gave ANO1 activ inactive, Kir21 inh -0.45, TMEM16A inh inactive, KCNK3 inh inactive, KCNK9 block -15*, KCNK9 block conf 58%*, Kir21 sel inactive and HEK293 Tl ctr inactive.
Screening O=[N+]([O-])c1ccc(N/N=C\c2cccn2-c2ccccc2)nc1 returned ANO1 activ inactive, Kir21 inh -0.42, TMEM16A inh inactive, KCNK3 inh -9.8*, KCNK9 block -12*, KCNK9 block conf 65%*, Kir21 sel inactive and HEK293 Tl ctr 62%*.
`CC(C)=CC(=O)NCc1c(Cl)cccc1-n1cccc1` gave ANO1 activ inactive, Kir21 inh -2, TMEM16A inh inactive, KCNK3 inh inactive and KCNK9 block inactive.
`Cc1ccc2cccc(OCC(=O)Nc3ccc4c(c3)OCO4)c2n1` gave ANO1 activ inactive, Kir21 inh -0.67, TMEM16A inh inactive, KCNK3 inh inactive and KCNK9 block inactive.
`CC1(C)C[C@H]2C3=CCC4[C@@]5(C)CC[C@H](O)[C@](C)(CO)C5CC[C@@]4(C)[C@]3(C)C[C@H]3O[C@@H]1[C@H](O)[C@]32CO` (some centres not stated) gave ANO1 activ inactive and KCNK3 inh inactive.
`O=c1c2c(c(-c3ccccc3)nn1Cc1ccccc1)CCCC2` gave ANO1 activ inactive, Kir21 inh 2.8, TMEM16A inh inactive, KCNK3 inh inactive, KCNK9 block inactive, KCNK9 block conf inactive, Kir21 sel inactive and HEK293 Tl ctr 28%*.
CSc1ccc(C(=O)C2CCCN(C(=O)c3ccc4c(c3)OCO4)C2)cc1 (configuration not stated) was read as ANO1 activ inactive, Kir21 inh 0.11, TMEM16A inh inactive, KCNK3 inh inactive, KCNK9 block inactive, KCNK9 block conf inactive, Kir21 sel inactive and HEK293 Tl ctr inactive.
Screening Cc1cc(/C=N/NC(=O)c2ccncc2)c(C)n1-c1ccccc1 returned ANO1 activ inactive, Kir21 inh -0.52, TMEM16A inh inactive, KCNK3 inh inactive and KCNK9 block inactive.
For Cc1ccc(C)c(NS(=O)(=O)c2cc(C(=O)N3CCc4ccccc4C3)ccc2Cl)c1 the results were ANO1 activ inactive, Kir21 inh -0.53, TMEM16A inh inactive, KCNK3 inh inactive, KCNK9 block -17*, KCNK9 block conf 57%*, Kir21 sel inactive and HEK293 Tl ctr 36%*.
Screening O=C(Cn1nc(CNc2ccc(Br)cc2)[n+]2c1CCCCC2)c1ccc([N+](=O)[O-])cc1 returned ANO1 activ inactive, Kir21 inh 0.21, TMEM16A inh inactive, KCNK3 inh inactive and KCNK9 block inactive.
`Cc1cccc(/C=C/C(=O)c2cc(Br)ccc(=O)c2O)c1` gave ANO1 activ inactive, Kir21 inh 0.95, TMEM16A inh 25*, KCNK3 inh inactive, KCNK9 block inactive, KCNK9 block conf inactive, Kir21 sel inactive and HEK293 Tl ctr inactive.
For O=C(CCSc1nnc(-c2ccncc2)o1)Nc1ccccc1Cl the results were ANO1 activ inactive, Kir21 inh -1.1, TMEM16A inh inactive, KCNK3 inh inactive and KCNK9 block inactive.
